# Laboratory results as given in PubChem BioAssay AID463173 (ICCB-Longwood Screening Facility, Harvard Medical School, 2010).
# Out of some 52,000 compounds screened, about 4,300 (8.3%) were called active. What follows is part of a selection rich in actives, with near analogues and random picks from the rest. A number with no mark means an inactive call. Rule as the data show it: active = survival mostly below about 52% (no sharp cut-off); inactive = mostly above about 56%.
# Test system: DeltatarO mutant
# Assay: growth inhibition of S. aureus wild type versus tarO mutant, primary screen, teichoic acid synthesis inhibitors, RN4220, OD600 (AID 463173)
# Settings: OD600, 18 h, stronger effect = lower value, screened at 18.75 µg/mL (by protocol)
row,SMILES,survival
1,O=C(CSc1nc2c([nH]c3ccccc32)c(=O)n1-c1cccc(C(F)(F)F)c1)N1CCCC1,71%
2,CCC(Cn1nnc2ccccc2c1=O)NC(=O)Nc1cc(OC)cc(OC)c1 (stereo not given),88%
3,O=C(Cn1c(=O)c2cccn2c2ccccc21)Nc1cc(F)ccc1F,44%
4,CC(C(=O)Nc1cc(C(F)(F)F)ccc1Cl)n1nnc2sc3c(c2c1=O)CCCC3 (stereo not given),53% (active)
5,CCCC(=O)Nc1cc(-c2nc3cccnc3s2)ccc1C,109%
6,Cc1ccccc1Cn1c2ccccc2c2cnn(CC(=O)NCCc3ccccc3)c(=O)c21,96%
7,Cc1cc(C)cc(NC(=O)Cn2cc(C(=O)c3cccs3)c3ccccc32)c1,60%
8,COc1ccccc1CNC(=O)CCc1c(C)nc2cc(-c3ccc(Cl)cc3)nn2c1C,129%
9,Cc1c(Cl)cccc1NC(=O)CCOc1ccccc1,142%
10,CCOC(=O)N1CCC(NC(=O)c2ccc3c(c2)N(Cc2ccc(F)cc2)C(=O)c2ccccc2S3=O)CC1 (stereo not given),58%
11,O=c1c2ccccc2nc2sc(Nc3cccc(C(F)(F)F)c3)nn12,86%
12,Cc1nnnn1CCC(=O)NC(C)c1ccccc1 (stereo not given),84%
13,Cc1ccc(-n2ncc(C(=O)NCCCN3CCc4ccccc4C3)c2C2CCN(C(=O)OC(C)(C)C)CC2)cc1C,73%
14,CC(=O)Nc1ccc(S(=O)(=O)N2CCN(c3ccc(C)c(C)c3)CC2)cc1,94%
15,CCCCN(CC)C(=O)CSc1nc2n[nH]c(C)c2c(=N)n1-c1cccc(C)c1,88%
16,Cc1ccc(C(=O)N2CCn3c4c(c5cc(C)ccc53)CCCC42)cc1 (stereo not given),-1% (active)
17,Cn1c(=O)n(C)c2cc(S(=O)(=O)Nc3ccccc3C(=O)O)ccc21,105%
18,Cc1cc(C)cc(NC(c2cccc(Cl)c2)c2nnc(-c3ccccc3)o2)c1 (stereo not given),92%
19,CC(C)c1ccc(NC(=O)CS(=O)(=O)c2cccc3nsnc23)cc1,78%
20,CCNC(=O)c1cnc2c(-c3ccccc3)c(C)nn2c1C,8% (active)
21,CSc1oc(-c2cccs2)nc1S(=O)(=O)c1ccc(Br)cc1,56%
22,Cc1cc(N(CCO)Cc2ccccc2)n2nc(-c3ccc(C(C)(C)C)cc3)nc2n1,48%
23,O=C(N=Nc1c(O)[nH]c2ccccc12)C1C2CCCCC21 (stereo not given),95%

row,SMILES,survival
1,CCc1ccc2ncc3c(-c4ccc(C)cc4)nn(CC(=O)Nc4ccc(C)cc4)c3c2c1,55%
2,CCc1ccc(NC(=O)c2ccc3oc(=O)n(Cc4ccccc4)c3c2)cc1,6% (active)
3,CCOC(=O)CSc1nc2cc3c(cc2c(=O)n1CCCC(=O)NCc1ccc2c(c1)OCO2)OCO3,83%
4,Cc1ccccc1OCCn1c(CCNC(=O)C2CCCCC2)nc2ccccc21,77%
5,Cc1nc2nc(NC(=O)c3ccc(F)cc3)[nH]n2c(=O)c1Cc1ccccc1,101%
6,Cc1cc(NC(=O)CSc2nc(-c3ccccc3F)nc3c2c(=O)n(C)c(=O)n3C)no1,86%
7,CCCCn1cc(S(=O)(=O)c2ccc(CC)cc2)c(=O)c2cc(F)c(N3CCCC(C)C3)cc21 (stereo not given),115%
8,CCOc1ccccc1NC(=O)c1cc2c(=O)[nH]c3ccccc3c2s1,60%
9,CC1=CC(C)(C)N(C(=O)Cc2ccccc2)c2ccccc21,115%
10,COc1ccc(N(C(=O)c2ccco2)C(C(=O)NC2CCCC2)c2cc(OC)c(OC)c(OC)c2)cc1 (stereo not given),84%
11,CCOc1cc(C(=O)Nc2ccc(-c3nc4cc(C)ccc4o3)cc2)cc(OCC)c1OCC,27% (active)
12,Cc1nc(CC(=O)Nc2ccc(C(N)=O)cc2)cs1,49%
13,CC1C(C(=O)Nc2ccccc2)CCCC1(C)C(=O)O (stereo not given),80%
14,CCn1cc2nc(SCc3cc(C)ccc3C)n(Cc3ccc(C)cc3)c(=O)c2n1,69%
15,COc1cccc(CNC(=O)C2CCN(c3nc4ccc(Cl)cc4[nH]3)CC2)c1,101%
16,Cc1nc(C)c(C(=O)N/N=C/c2ccc(O)cc2O)cc1C(=O)N/N=C/c1ccc(O)cc1O,80%
17,Cc1ccc(CNS(=O)(=O)c2cc3[nH]c(=O)c(=O)[nH]c3cc2C)cc1,47% (active)
18,CN(C)c1ccc(CNC(=O)CN2CCSc3ccc(S(=O)(=O)N(C)C)cc32)cc1,66%
19,Cc1ccccc1-c1nc(CNC(=O)NC2CCCCC2)c(C)o1,67%
20,Cc1ccc(C)c(N2CCN(S(=O)(=O)c3ccc4c(c3)OCCO4)CC2)c1,76%
21,CCC(=O)Nc1nnc(S(=O)(=O)N(C)Cc2ccc(Cl)cc2)s1,94%
22,Cc1ccc(-c2nc3c(C)cccn3c2Nc2ccccc2C)s1,0% (active)
23,CCOC(=O)c1ccc(NC(=O)CC2Nc3ccccc3NC2=O)cc1 (stereo not given),62%

row,SMILES,survival
1,CC1CCc2[nH]nc(C(=O)O)c2C1 (stereo not given),93%
2,CCOc1ccc(-n2nc3ccc(NC(=O)c4ccc(-c5cccc(Cl)c5)o4)cc3n2)cc1,45% (active)
3,O=C(CSc1oc(-c2ccco2)nc1S(=O)(=O)c1ccc(Br)cc1)c1ccccc1,47% (active)
4,CCCCCNS(=O)(=O)c1ccc(N2CCCCS2(=O)=O)cc1,77%
5,Nc1nn(-c2ccccc2)nc1C(=O)OCc1ccccc1Br,11% (active)
6,COc1ccc(CCNC(=O)Cn2ncc3c(=O)oc4ccccc4c32)c(OC)c1,89%
7,Cc1cccc(NC(=O)C2CCCN(c3nc4ccccc4s3)C2)c1C (stereo not given),83%
8,COc1cccc(-n2c(=O)c3sc4ccccc4c3n(CC(=O)NC3CCCCC3)c2=O)c1,126%
9,CC(=O)c1ccc(NC(=O)Cn2c(=O)c3cccn3c3ccccc32)cc1,42% (active)
10,CCCCCn1c(-c2cccc(C)c2)nc2ccccc21,-2% (active)
11,Cc1ccc(OCC(=O)NCC2(N(C)C)CCCCC2)cc1C,83%
12,COc1ccc(-c2cc(C)nc3c(-c4ccc(OC)c(OC)c4)c(C)nn23)cc1,63%
13,COc1ccc(-c2nn(C)c3sc(C(=O)N4CCN(c5cc(Cl)ccc5C)CC4)cc23)cc1OC,103%
14,CCOc1ccccc1CNC(=O)CSc1nnc(C)c2c(C)n(-c3ccccc3)nc12,83%
15,Cc1c(NC(=O)c2ccc(-c3cccc([N+](=O)[O-])c3)o2)cccc1-c1nc2cc(Cl)ccc2o1,52%
16,CCOc1ccc(N(Cc2ccccc2)C(=O)c2nc(S(C)(=O)=O)ncc2Cl)cc1,24% (active)
17,Cc1oc(-c2cccc(Br)c2)nc1CSc1nc2ncccc2[nH]1,78%
18,Cc1sc2c(c1C)c(=O)n(CCc1ccccc1)c(=O)n2Cc1ccc(C(C)(C)C)cc1,87%
19,CC(C)c1ccc(N2C(=O)CS(=O)(=O)C23C(=O)N(Cc2cccc(F)c2)c2ccccc23)cc1 (stereo not given),69%
20,COc1ccc(OC)c(-c2cc(C(=O)NCc3ccc(Cl)cc3)no2)c1,47%
21,COc1cc(C2C(C(=O)OCC(C)C)=C(C)N=C3SCCC(=O)N32)ccc1OCc1ccccc1 (stereo not given),46% (active)
22,CCCCOC(=O)CSc1nnc(-c2ccc(C)cc2)o1,12% (active)
23,O=C(NCc1ccccc1Cl)c1cnc2sc(N3CCCCC3)nn2c1=O,76%

row,SMILES,survival
1,Cc1ccc(CNCc2c(C(=O)O)n(Cc3ccc(C)cc3)c3cc(C)ccc23)cc1,2% (active)
2,COc1cc(CN(C(=O)c2oc3ccccc3c2C)C2CCS(=O)(=O)C2)cc(OC)c1OC (stereo not given),55%
3,O=C(Nc1ccc(OC(F)(F)F)cc1)C(Cc1ccccc1)NS(=O)(=O)c1cccc2nsnc12 (stereo not given),49% (active)
4,O=C(NCCO)C(=O)Nc1c2c(nn1-c1ccc(F)cc1)CSC2,82%
5,COc1cc(NC(=O)C2CCN(c3cnc4ccccc4n3)CC2)cc(OC)c1OC,-5% (active)
6,CC(C)Oc1ccc(C(=O)N(Cc2ccc(N(C)C)cc2)C2CCS(=O)(=O)C2)cc1 (stereo not given),54%
7,COc1ccccc1OCC(=O)Nc1ccc(S(=O)(=O)N2CCN(C)CC2)cc1,78%
8,CCN(C(=O)Cc1nc(-c2ccc(OC)cc2)no1)c1cccc(Cl)c1,83%
9,COc1ccc(Cc2nc3c4cnn(-c5ccccc5F)c4ncn3n2)cc1,81%
10,Cn1c(=O)nc2n(-c3ccc(Cl)c(Cl)c3)c3cc(Cl)ccc3cc-2c1=O,87%
11,Cc1ccc(NC(=O)Cn2c(=O)n(CCCCC(=O)NCCc3ccccc3)c(=O)c3ccccc32)c(C)c1,84%
12,CC(=O)Nc1ccc(C(=O)NCCN2CCOCC2)cc1,96%
13,COc1ccc(S(=O)(=O)c2cc3cc(OC)ccc3oc2=O)cc1,99%
14,CCc1ccc(CNC(=O)C2CCN(c3nnc(-n4c(C)ccc4C)s3)CC2)cc1,86%
15,CCOC(=O)c1oc2ccc(S(=O)(=O)n3nc(-c4cc(OC)cc(OC)c4)cc3N)cc2c1C,111%
16,COc1ccc(-c2ccc(CCC(=O)O)n2-c2ccc(Cl)cc2C)cc1,47% (active)
17,CCN(CC)c1ccc(NC(=O)CCc2c(C)nc3ncnn3c2C)c(C)c1,115%
18,Cc1cccnc1Nc1nc(-c2cccnc2)cs1,48%
19,O=c1c2cn[nH]c2nc(SCc2c(F)cccc2F)n1-c1ccc(Cl)cc1,91%
20,CCOc1ccc(CN(C(=O)c2nc(SC)ncc2Cl)C2CCS(=O)(=O)C2)cc1 (stereo not given),88%
21,CC(=O)N1c2ccccc2Sc2ccccc21,102%
